# The panel holds about 79,000 compounds, 15% with a hit somewhere; the sample as a whole holds those more often. Unmarked numbers belong to inactive results. Active and inactive are the calls of the source. Cut-off read from the data, not from the text of the source: active = growth inhibition above about 70%; inactive = the rest. Where a SMILES comes first, the peptide text is derived from it. The star is where a group is joined. Cbz = O=C(OCc1ccccc1)*
# Key:
# [1] = NCI Yeast Anticancer Drug Screen. Data for the rad50 strain (AID 155);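 note: 0% = growth of vehicle-only cultures of the same strain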; conditions: S. cerevisiae rad50 strain growth inhibition; at 50.0 µM; stronger effect = higher value
# Procedure, shortened: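 Relative growth inhibition (compound vs vehicle) was measured in yeast with a defined repair-gene alteration.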
# [2] = NCI Yeast Anticancer Drug Screen. Data for the mec2-1 strain (AID 157); conditions: S. cerevisiae mec2-1 strain, at 50.0 µM, stronger effect = higher value
# Procedure, shortened: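 Compounds were applied to mec2-1 yeast cells. Their growth was then compared with that of vehicle-treated cultures to give growth inhibition.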
# [3] = NCI Yeast Anticancer Drug Screen. Data for the sgs1 mgt1 strain (AID 161);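 note: 0% = growth of cultures given vehicle only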; conditions: S. cerevisiae sgs1 mgt1 strain, at 50.0 µM, stronger effect = higher value
# Procedure, shortened: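 Percent growth inhibition was derived by comparing compound-exposed mutant yeast with vehicle-exposed cultures. The strain carries alterations in DNA damage repair.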
# [4] = NCI Yeast Anticancer Drug Screen. Data for the cln2 rad14 strain (AID 165);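 note: 0% = growth equal to vehicle treated cultures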; conditions: S. cerevisiae cln2 rad14 strain, at 50.0 µM, stronger effect = higher value
# Procedure, shortened: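 Strain: cln2 rad14 yeast, altered in cell cycle control and DNA damage repair. Read-out: growth inhibition vs vehicle.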
# [5] = NCI Yeast Anticancer Drug Screen. Data for the bub3 strain (AID 167); conditions: S. cerevisiae bub3 mutant strain, at 50.0 µM, stronger effect = higher value
# Procedure, shortened: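 Screening used yeast with an engineered genetic alteration affecting cell cycle control. Compound-exposed cultures were compared with vehicle cultures, and reduced growth was taken as inhibition.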
# [6] = NCI Yeast Anticancer Drug Screen. Data for the mlh1 rad18 strain (AID 175); conditions: S. cerevisiae mlh1 rad18 strain growth inhibition; at 50.0 µM; stronger effect = higher value
# Procedure, shortened: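 A repair-deficient yeast strain is exposed to test compound, and growth is scored relative to vehicle-treated controls.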
SMILES,growth inhibition [1],growth inhibition [2],growth inhibition [3],growth inhibition [4],growth inhibition [5],growth inhibition [6]
CN(C)/C(=N/C(=O)Nc1ccccc1)SCc1ccccc1,-10.5%,-3.9%,0.45%,-32%,-9.1%,-1.2%
O=C1CC(c2ccccc2)=NCCN1,-9.2%,16.2%,11.9%,-3.55%,-19.4%,-7.25%
O=[N+]([O-])c1ccc(Cl)c(OCCCBr)c1,10.3%,39.5%,48.6%,14.9%,57.2%,70.3% (active)
COC(=O)c1cc(C)cc(N(c2ccccc2[N+](=O)[O-])S(=O)(=O)c2ccc(C)cc2)c1C,15.9%,-9.35%,-25.3%,1.2%,-10.3%,-9%
O=C1/C(=C/c2ccc(Br)cc2)CCC/C1=C\c1ccc(Br)cc1,24.2%,13%,0.25%,-15.8%,-11.9%,13.9%
CCOC(=O)Cc1csc(NC(NC(=O)OCC)(C(=O)OCC)C(F)(F)F)n1 (centres undefined),2.4%,-0.3%,-17.9%,-4.2%,-12.3%,-6.25%
CCN(CC)CCOC(=O)c1ccc(Cl)c(Cl)c1,13.8%,-5.9%,19.9%,-46.3%,-6.6%,-9.4%
O=S(=O)([O-])Sn1c(-c2ccccc2)c[n+]2ccccc12,11.8%,5.55%,13.9%,14.2%,12.1%,10.8%
CC(=O)Nc1ccc(C(=O)NN2C(=O)CSC2c2ccc(O)cc2)cc1 (centres undefined),-36%,-36.1%,-44.5%,-15.7%,-30.2%,-49.7%
NCCCc1ccc(C(=O)O)cc1,-23.8%,1.85%,-0.5%,-40.2%,5.85%,7.75%
C1=C(c2ccccc2)N(c2ccccc2)N=C(c2ccccc2)C1,0.85%,-19.7%,6%,-10.4%,-1.65%,18.6%
C/C(=N\NC(=O)C(N)=O)c1c(O)cc(C)oc1=O,-29.1%,5.2%,11.6%,-23.1%,1.8%,15.7%
Cc1ccc(N=C2N=C(N3CC(C)OC(C)C3)c3ccccc32)cc1 (centres undefined),-12.9%,-22.9%,-15.6%,-7.8%,0%,-21.4%
CN(C)c1ccc(/C=c2/sc3nc(=O)c(-c4ccccc4NC(=O)C(F)(F)F)nn3c2=O)cc1,3.95%,2.65%,-5.95%,-12.1%,-20.4%,-5.15%
CCOC(=O)CNCc1cccc(C)c1,-1.45%,-10.2%,-19.1%,-82.8%,0.6%,1.95%
CCCC[P+](CCCC)(CCCC)c1ccccc1,-12.7%,12.3%,-0.05%,-32.1%,-8.95%,-1.4%
[O-][n+]1c(/C=C/c2cccc3ccccc23)cccc1/C=C/c1cccc2ccccc12,-8.6%,1%,42.8%,6.55%,29.4%,40.8%
CC1=NN(C(=O)CC(=O)N(C(=O)c2ccccc2Cl)c2ccc(C)cc2)C(=O)C1N=Nc1ccc([N+](=O)[O-])cc1 (centres undefined),46.2%,29.9%,47.5%,27.3%,54.1%,46.1%
C[C@H]1CC[C@@H](C(C)(C)O)CC2=C1CC[C@@H]2C,-0.2%,-44.4%,-13.2%,0.15%,-10.6%,-26.4%
CCOC(=O)CCC(NC(=O)OCc1ccccc1)C(=O)NC(CCC(=O)OCC)C(=O)OCC (centres undefined) (Cbz-Glu(OEt)-Glu(OEt)-OEt; configuration not given here),17.9%,3.15%,-11.4%,7.55%,4.65%,-25.8%

SMILES,growth inhibition [1],growth inhibition [2],growth inhibition [3],growth inhibition [4],growth inhibition [5],growth inhibition [6]
O=C1c2ccccc2-c2ccc(N3C(=O)C=CC3=O)cc21,98.6% (active),98.6% (active),98.8% (active),56.2%,92.4% (active),92.2% (active)
O=C(c1ccc(F)cc1)C1CC1,3.7%,-17.8%,19%,9.3%,-0.95%,2.25%
N[C@@H](C[C@H]1CCC(=O)[C@@H]2O[C@H]12)C(=O)O,-1.5%,-12.8%,-12.5%,0.35%,13.2%,-10.9%
Nc1cc(=O)n(-c2ccccc2)nc1Cl,2.05%,4.4%,-2.25%,-18.6%,3.1%,0.2%
c1ccc(-c2ccc(-c3c(-c4ccccc4)ccc(-c4ccccc4)c3-c3ccccc3)cc2)cc1,20.8%,-0.7%,-10.1%,20.9%,-2.85%,-1.4%
Oc1c(Cl)cc(Cl)cc1C=Nc1cc(C(F)(F)F)ccc1N1CCc2ccccc2C1,53.5%,0.25%,50%,14.4%,42.8%,39.6%
O=C(c1ccc(Br)cc1)C1SC2(C(=O)c3ccc(Br)cc3)SC(C(=O)c3ccc(Br)cc3)C(C(=O)c3ccc(Br)cc3)SC2(C(=O)c2ccc(Br)cc2)SC1C(=O)c1ccc(Br)cc1 (centres undefined),-8.8%,3.75%,-17.4%,-11.9%,-2.95%,-24.4%
CC1(C)CCCC2(C)[C@@H]1CC[C@]13C[C@](C)(CC[C@@H]21)[C@@H]3CO (some centres undefined),-17.8%,-2.9%,-22.6%,-3.35%,-32.1%,-19.9%
Cc1ccc(NCC(=O)N2CC(=O)Nc3ccccc32)cc1,-28.6%,-21%,-35.2%,-4.45%,-23.2%,-15.8%
Cc1ccccc1C(=O)c1cc(O)ccc1O,-11.2%,-10.1%,-1.25%,-8%,-16.3%,-5.2%
CCOC(=O)n1ccnc1,-6.4%,-5.45%,1.5%,8%,9.05%,-2.95%
O=Cc1cc(N=Nc2ccc(S(=O)(=O)O)cc2)ccc1O,5.8%,-35.5%,-1.45%,14.9%,-17.6%,3.6%
CCOC(=O)C(CCCCS(=O)(=O)O)C(=O)OCC,-12.3%,-9.35%,-18.9%,-35%,-5.25%,11.2%
CC1OC(OC2C(OC3C(OC4CCC5(C)C(CCC6(C)C5CC=C5C7CC(C)(C)CCC7(C(=O)O)CCC56C)C4(C)C)OCC(O)C3O)OC(CO)C(O)C2O)C(O)C(O)C1O (centres undefined),92.8% (active),94.4% (active),94.3% (active),92.3% (active),93.8% (active),93.8% (active)
Cc1cc(/C=N/N2CCN(/N=C/c3cc(C)n(-c4ccccc4)c3C)CC2)c(C)n1-c1ccccc1,2.5%,-9.15%,-2.7%,-27.9%,-2.95%,-13.6%
O=C1CCC=Cc2c(O)ccc(O)c21,8.65%,-5.25%,17.8%,0.55%,-1.1%,27.9%
O=c1[nH]c2cc([N+](=O)[O-])ccc2nc1/C=C(\O)c1cccc([N+](=O)[O-])c1,12.3%,-1.35%,5.25%,-5.15%,-3.1%,28.6%
Cc1ccc(N2C(=O)/C(=C3\Sc4c(nc(C)n(C)c4=O)N3c3ccccc3)SC2=S)cc1,-20.9%,-31.4%,-7.3%,-58.5%,-32.5%,-26.8%
COc1ccccc1P(=O)(CCP(=O)(c1ccccc1)c1ccccc1OC)c1ccccc1 (centres undefined),2.15%,15.5%,13.3%,13.5%,-1.75%,9.5%
